In PubChem BioAssay AID623868 (Vanderbilt High Throughput Screening Facility, 2012):
Hit rate of the full screen: of about 2,100 compounds, about 760 (36%) were called active.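 Rule for the calls: active = thallium-flux fluorescence traces judged by eye to show enhanced or reduced glutamate response, manual score 1 or -1, so both directions (some results past the limit were not filed as active); inactive = the rest, including fluorescent or raised-baseline compounds.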 Only a sample is shown.

Assay: non-GIRK thallium flux modulation in mGlu8 cells, confirmation, counter-screen for GIRK activator project, cell-based, HEK-293 rmGlu8, no GIRK (AID 623868);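 note: extra codes mark interference with 3 for fluorescent and 4 for baseline rise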
Conditions: thallium flux fluorescence, at 10 µM, actives lie on both sides

SMILES	manual score
CCCCn1c(C)c(C(=O)OCC)c2c(CN3CCOCC3)c(O)ccc21	0 (inactive)
CC(C)CCn1c(=O)c(C(=O)Nc2ccccc2S(N)(=O)=O)c(O)c2ccccc21	0 (inactive)
Cn1cccc1CNCCc1ccccc1	0 (inactive)
C/C(=N\Nc1ccccc1)c1c(O)n(C)c(=O)n(C)c1=O	0 (inactive)
S=C1CN=C(c2ccccc2)c2cc(Cl)ccc2N1	1 (active)
O=C(Nc1ccc(Cl)cc1)Nc1nccs1	0 (inactive)
Cc1ccc(OCC(=O)NCCN2CCN(C(=O)COc3ccc(C)cc3)CC2)cc1	0 (inactive)
Fc1ccc(NC2=NCCS2)cc1Cl	0 (inactive)
CCOC(=O)C(O)(c1ccc(N(CC)S(=O)(=O)c2ccc(C)cc2)cc1)C(F)(F)F (stereo not given)	0 (inactive)
CCN(c1ccc(C(O)(C(=O)OC)C(F)(F)F)cc1)S(=O)(=O)c1ccc(C)cc1 (stereo not given)	0 (inactive)
N=c1sc2c(n1Cc1ccccc1)CCCC2	0 (inactive)
Cc1ccc2nc(N3CCC(C(=O)N4CCC5(CC4)OCCO5)CC3)sc2c1	0 (inactive)
Cc1ccccc1C1=NCC(=S)Nc2ccc(Cl)cc21	1 (active)
COc1cc(-n2c(=S)[nH]c3ccccc3c2=O)c(Cl)cc1Cl	1 (active)
Cc1nn(C)cc1/C=C1/CC2C3CC=C4CC(O)CCC4(C)C3CCC2(C)C1=O (stereo not given)	0 (inactive)
CNC(=O)OCCc1nccn1C	0.5 (inactive)
C=CCOC(=O)COc1cc(C)cc2oc(=O)c3c(c12)CCC3	-0.5 (inactive)
O=C(Cc1ccccc1)N1CCN(C/C=C/c2ccccc2)CC1	0 (inactive)
O=c1cc(C(F)(F)F)c2cc3c4c(c2o1)CCCN4CCC3	3 (inactive)
S=C1CN=C(c2ccccc2Cl)c2cc(Cl)ccc2N1	1 (active)
O=C(c1ccccc1)c1cn(CC(=O)N2CCOCC2)c2ccccc12	-0.5 (inactive)
Nc1c(C(=O)OC2CCCCC2)c2nc3ccccc3nc2n1CC1CCCO1 (stereo not given)	-0.5 (inactive)
CCN(CC)CCNCC(=O)Nc1ccc(Cl)cc1C(=O)c1ccccc1	0 (inactive)
c1ccc2c(CNC3CCCCC3)c[nH]c2c1	0 (inactive)
CC(C)Oc1cc(-n2c(=S)[nH]c3ccccc3c2=O)c(Cl)cc1Cl	1 (active)
